Shiga toxin inh = Shiga toxin inhibition | Vero cells, Shiga toxin protein synthesis inhibition reporter | inhibition, % at 38.7 µM | actives 9.2% (n = 290,000) | AID 2315; in the data active = inhibition mostly above about 28%, no sharp cut-off; inactive = mostly below about 43%; note: 0% is about no effect
Pf growth 96h = P. falciparum growth inhibition at 96 hours; P. falciparum luciferase reporter growth, 96 h; Potency, µM (top dose mostly 28.7 µM), without a hit: at the highest dose activity change, negative = inhibition, usual class: inhibitors; actives 6.9% (n = 320,000); AID 504834; note: potency is the fitted concentration of half-maximal effect; % is set by controls: 0 for no effect and ±100 for the full control effect
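Infected RBCs, 2% Hct / 0.05% parasitemia final; luciferase-reporter P. falciparum; cpd 96 h, 37 C, 5% CO2; luciferase detection reagent; luminescence.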
CHX counter = counter-screen hit for Shiga toxin inhibitors, cycloheximide | cell reporter, cycloheximide protein synthesis inhibition counterscreen | max response, % | actives 12% (n = 300,000) | AID 2314; in the data active = max response mostly above about 13%, no sharp cut-off; inactive = mostly below about 14%; note: read at 38.3 µM for the half of the compounds with a filed dose; 0% is about no effect
Sm TGR inh = blocks Schistosoma mansoni thioredoxin glutathione reductase; Q962Y6; purified TGR, DTNB reduction, TNB absorbance 405 nm; Potency, µM (doses to about 114 µM), for inactives: top-dose activity change, negative = inhibition, usual class: inhibitors; actives 3% (n = 360,000); AID 485364; note: potency is the fitted concentration of half-maximal effect; % is set by controls: 0 for no effect and ±100 for the full control effect; nearly all actives have a fitted effect of over 60% in size
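First, TGR (20 nM dispensed) and NADPH were mixed with compound. Second, a 15 min room-temperature incubation followed. Third, further NADPH and then DTNB were added to start the reaction. Finally, TNB absorbance was monitored kinetically.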
Pf growth 48h = P. falciparum growth inhibition at 48 hours (one generation); P. falciparum luciferase growth in erythrocytes, 48 h; Potency, µM (top dose mostly 28.7 µM), inactives show top-dose activity change, negative = inhibition, actives largely listed as inhibitors; actives 5.9% (n = 310,000); note: potency is the fitted concentration of half-maximal effect; % is set by controls: 0 for no effect and ±100 for the full control effect
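Here the parasites carry a stable luciferase gene and grow inside erythrocytes in Albumax-based RPMI medium with compound for one erythrocytic cycle. Activity is scored as loss of luminescent signal.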
NS1 inh = influenza NS1 inhibition. Potency, µM (top dose mostly 46.1 µM), inactives show at the highest dose activity, positive = more growth. AID 2326. actives 0.4% (n = 270,000); calls by dose curve; note: potency is the fitted concentration of half-maximal effect; actives are rising curves; nearly all actives have a fitted effect of over 50% in size
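Recovery from NS1-induced slow growth read by OD600 in budding yeast switched to galactose assay medium (pH 6.0, -URA) at 1:100 dilution. Compound 23 nl per well; the matching strain lacking NS1 serves as control.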
NS1 inh valid = validation of influenza NS1 protein function inhibitors; shares compounds with NS1 inh; influenza NS1 function cell assay, 15-point titration; activity change, negative = inhibition, % at 32.9 µM; 1,400 tested, under 10 active; AID 492980; calls by dose curve; note: 0% is about no effect
Flu PR8 replic = influenza NS1 inhibitors: inhibition of influenza A/PR/8/34 replication. shares compounds with NS1 inh. MDCK infected influenza A/PR/8/34, virus titer TCID50; hits give low values. virus titer (log TCID50), log10 TCID50 at 5 µM. actives 30% (n = 95). AID 504647; call rule not given here
Numbers without * were called inactive; ? = inconclusive; nt = no result shown; ! = not active in a repeat; [ ] = dose if it differs, or a comment. Most compounds without a hit are left out; they make up all but 21% or so of the library. Unless noted, calls come from the whole dose curve; as a rule, active = well fitted curve in the direction sought with a large enough effect; inconclusive = small, poorly fitted or top-dose-only effect, or another doubt; inactive = no such curve, though single readings can be large; an effect the other way counts as inactive or inconclusive.

SMILES	Shiga toxin inh	Pf growth 96h	CHX counter	Sm TGR inh	Pf growth 48h	NS1 inh	NS1 inh valid	others
COC(=O)c1cc(C(=O)NCCN2C(=O)S/C(=C\c3cccs3)C2=O)cc([N+](=O)[O-])c1	-5.3	10.0%	-1.2	2.5%	8.0%	7.5%	nt
O=C(NCc1ccccn1)c1ccc(Cn2cc(Br)cn2)o1	5.3	8.5%	-0.4	?	-12.6%	8.6%	nt
COc1ccc(CNC(=O)c2cc3cc4cc(OC)ccc4nc3o2)cc1	nt	nt	nt	4.1%	nt	nt	nt
O=C(CNC(=O)c1cccs1)N/N=C/c1c[nH]c2ccccc12	13.5	45.2%	-0.1	9.1%	9.5%	-2.7%	nt
COc1ccc(C(=O)N/C(=C\c2ccccc2)C(=O)Nc2cccc(C(=O)O)c2)cc1	0.8	?	0.7	-15.5%	7.6%	10µM*	4.4
Cn1cccc1CC(=O)N/N=C\c1cccs1	15.5	?	9.2	-4.3%	-16.6%	27.1%	nt
S=C(Nc1ccc(Oc2ccccc2)cc1)NC1CCCCCC1	12.6	17.1%	-1.9	-1.1%	-2.5%	-25.3%	nt
N#CC1=C(N)OC2=C(CC/C2=C\c2ccccc2)C1c1ccccc1 (centres undefined)	20.0	104.2%	22.0	11.2µM*	?	0.891µM*	?
COc1cccc2c(=O)c(C(=O)NCc3cccs3)c[nH]c12	76.5*	3.4%	53.0*	6.6%	31.3%	1.41µM*	-4.1
O=C1CCC/C(=N/NC(=O)c2ccc(CN3c4cccc5cccc(c45)S3(=O)=O)cc2)C1	-1.3	?	0.9	-4.4%	-13.2%	14.1µM*	10.6
CCCC(=O)Nc1ccc(Cl)c(NC(=S)NC(=O)c2cc3ccccc3o2)c1	7.5	-6.3%	4.7	-6.4%	2.4%	?	0.7
COC(=O)c1cccc(C23CC4(C2)[C@H](CN(Cc2cccnc2)[C@@H]4c2ccccc2)C3c2ccc(C(F)(F)F)cc2)c1 (some centres undefined)	-2.0	?	2.4	?	2.33µM*	8.91µM*	2.1
CC1(c2ccc(OCC#N)cc2)C=C(c2ccc(OCC#N)cc2)n2nc(C(F)(F)F)nc2N1 (centres undefined)	8.8	7.38µM*	-2.5	-8.6%	9.28µM*	10µM*	?
O=C(O)c1cc(-c2ccco2)nc2ccc(Br)cc12	3.8	?	6.1	0.708µM*	4.7%	20µM*!	10.6
Cc1cccc(NC(=O)c2nc[nH]c2C(=O)NC2CCN(C(=O)OC(C)(C)C)CC2)c1	nt	?	nt	-23.0%	?	nt	nt
CC1(C)CC2CC(C)(CN2S(=O)(=O)c2ccc(C(=O)Nc3cccc(S(=O)(=O)N4CCOCC4)c3)cc2)C1 (centres undefined)	-7.3	?	2.6	-0.4%	2.94µM*	12.6µM*	14.2
COc1ccc(C(=O)Nc2c(N)nc(SCC(=O)Nc3ccc(NC(C)=O)cc3)[nH]c2=O)cc1OC	-2.6	10.4µM*	-0.6	-3.9%	-25.4%	22.4µM*	21.1
CCC1CCCN1Cn1cnc2c([nH]c3ccc(C)cc32)c1=O (centres undefined)	15.5	33.6%	3.7	-2.1%	-13.2%	?	-22.5
COc1cccc(NC(=O)C(Sc2nnc(Nc3ccccc3C)s2)c2ccccc2)c1 (centres undefined)	8.0	6.57µM*	-12.3	-0.2%	?	5.01µM*	-2.1
Cc1cc(C)cc(N2C(=O)NC(=O)/C(=C\c3cccn3-c3ccc(Cl)cc3)C2=O)c1	14.5	?	10.7	?	?	1µM*	-0.3
CC(C)C[C@H](NC(=O)c1nc[nH]c1C(=O)NCc1ccc(CNC(=O)OC(C)(C)C)cc1)C(=O)OC(C)(C)C	-2.9	?	-3.2	-23.5%	?	8.91µM*	2.4
O=c1c2c3nc4ccccc4nc3n(Cc3ccccc3)c2ncn1Cc1ccco1	5.4	nt	7.1	8.91µM*	10.4µM*	15.8µM*	-14.3
CCOC(=O)c1cccc(NC(=O)c2ccc(NC(=O)c3ccco3)cc2)c1	-13.9	-1.9%	-3.1	-8.2%	?	8.9%	nt
COc1ccc(/C=N/NC(=O)CCc2c(C)n[nH]c2C)cc1OC	20.0	nt	1.1	-13.5%	-0.1%	5.62µM*	18.7
CCOC(=O)C1CCCN(C(=O)Cn2sc3nc(C)cc(C)c3c2=O)C1 (centres undefined)	-10.5	32.9%	-1.5	?	nt	5.01µM*	?
SMILES	Shiga toxin inh	Pf growth 96h	CHX counter	Sm TGR inh	Pf growth 48h	NS1 inh	NS1 inh valid	others
NC(=S)N/N=C/c1ccccc1OCCSc1ccc(Cl)cc1	13.3	?	4.6	5.8%	?	10µM*	?
CCN(CC(=O)N1CCN(Cc2ccccc2)CC1)S(=O)(=O)c1ccc(C)cc1	-3.1	?	1.0	9.9%	-14.3%	-13.6%	nt
O=C(Nc1ncccc1O)c1cccc(S(=O)(=O)N2CCN(c3ccc(F)cc3)CC2)c1	nt	?	nt	0.6%	-21.4%	nt	nt
Cc1ccccc1-c1nc(CS(=O)CC(=O)N2CCC3(CC2)OCCO3)c(C)o1 (centres undefined)	35.6	-25.7%	4.8	8.91µM*	?	1.12µM*	4.8	Flu PR8 replic=8.33
CCOCCCNC(=O)C(NC(=O)CC1NC(=O)NC1=O)c1ccc(Cl)cc1 (centres undefined)	11.0	37.8%	-6.6	0.0%	1.6%	0.891µM*	-17.3
C[C@]12C=CC(=O)C=C1CC[C@@H]1C2C(O)C[C@@]2(C)C1CC[C@]2(O)C(=O)COC(=O)CCC(=O)NC(CC(=O)O)C(=O)O (some centres undefined)	4.4	-10.3%	-2.3	-24.2%	-7.0%	3.2%	nt
CN(C)S(=O)(=O)c1ccc(NC(=O)CSc2nc3ccccc3n2-c2ccccc2)cc1	-5.8	2.33µM*	-3.0	?	5.86µM*	10µM*	4.6
O=C(COc1ccc(Cl)cc1Br)Nc1ccccc1N1CCCC1	nt	?	nt	18.9%	?	nt	nt
Brc1ccc(C2Nc3cccc4cccc(c34)N2)o1	-8.6	-6.0%	-2.6	?	-12.0%	?	2.0
O=c1[nH]c(C2CCCN(S(=O)(=O)c3ccc(F)cc3)C2)nc2c1nnn2Cc1ccc(F)cc1 (centres undefined)	20.2	14.3%	-2.8	-11.6%	?	?	-4.8
CC(=O)c1ccc(NC(=O)Cn2cc3c(n2)CCCC3)cc1	nt	nt	nt	-5.3%	nt	nt	nt
O=C1CSCN1c1cc(Cl)ccc1Cl	-3.1	-2.5%	1.8	nt	22.1%	?	9.4
Cc1ccc(NC(=S)/N=C(\N)Nc2nc(C)c3ccccc3n2)cc1C	20.0	2.33µM*	21.6*	6.5%	11.7µM*	11.2µM*	-24.3
O=C1c2ccccc2C(=O)N1c1nc2nccc(-c3ccccc3)n2n1	-8.7	nt	-4.5	-26.7%	30.5%	?	8.3
Cc1ccc(N2CC(c3nnc(Cc4ccc(Cl)cc4)o3)CC2=O)cc1 (centres undefined)	nt	nt	nt	-3.6%	nt	nt	nt
Nc1nc(SCC(=O)Nc2ccc(C(F)(F)F)cc2)[nH]c(=O)c1NC(=O)c1ccc(F)c(F)c1	-4.4	?	-0.5	8.1%	5.4%	11.2%	nt
CSCCC(NC(=O)COc1ccccc1)C(=O)N1CCN(C(C)=O)CC1 (centres undefined)	-3.6	22.5%	-1.8	-5.1%	7.8%	1.6%	nt
